Compound activity as filed in PubChem.
An excerpt weighted towards active compounds, which were near 19% of everything screened.
Chronic BCR inh: inhibitors of chronic active B-cell receptor signaling. ABC-DLBCL IkBa-CBG/CBR reporter, luminescence ratio, 4 h. Potency, µM (top dose mostly 46.1 µM), without a hit: top-dose activity change, negative = inhibition, usual class: inhibitors. 0.05% of 340,000 active; active means well fitted inhibition curve with a large enough effect in the signal ratio, with a control signal flat, not every such curve was filed as active; inconclusive means small, poorly fitted or top-dose-only effect, or effect the other way, or a change in a side signal; the % refers to the signal ratio;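 further: potency means the concentration at half of the fitted maximal effect; plate controls were basal doxycycline-induced cells for no effect and cells given 10 µM MG132 for full effect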
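TMD8 human ABC-DLBCL cells with doxycycline-inducible IκBα–green luciferase fusion and unfused red luciferase, in 0.5% FBS medium; compounds up to 46 uM, 4 h at 37C. Green/red luminescence ratio, filter-overlap corrected, fitted to concentration-response curves.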
SW480 rereplic: inducers of DNA re-replication in SW480 colon cancer cells; SW480 DNA re-replication, Hoechst DNA content imaging, 48 h; Potency, µM (doses to about 46.1 µM), without a hit: at the highest dose re-replication activation, usual class: activators; 1.8% of 340,000 active; further: potency means the concentration at half of the fitted maximal effect; % of control where 0% means no effect; nearly all actives have a fitted effect of over 55% in size
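Quantitative HTS format with DMSO vehicle controls; 48 hr drug incubation at 37 C, then 40 min Hoechst staining and scanning imager measurement at 405 nm excitation.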
TDP1 cell CPT: DT40-hTDP1 cell growth loss with CPT | Potency, µM (titrated, usually from 46.2 µM), for inactives: at the top dose activity change, negative = growth inhibition, usual class: inhibitors | 12% of 420,000 active | chicken DT40 Tdp1-/-;hTDP1 cells + 20 nM CPT, ATP luminescence, 48 h; further: potency means the concentration at half of the fitted maximal effect; on the % scale 0 is the no-effect control and ±100 the full control effect; nearly all actives have a fitted effect of over 55% in size
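Chicken DT40 Tdp1-/- cells complemented with human TDP1, 400 cells/well, exposed to compounds plus 20 nM camptothecin for at least 48 h at 37 C; viability read as ATP content by CellTiter-Glo luminescence.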
DT40 TDP1 no CPT: qHTS for Inhibitors of human tyrosyl-DNA phosphodiesterase 1 (TDP1): qHTS in cells in absence of CPT. DT40 Tdp1-/- hTDP1 cells, no CPT, ATP luminescence, 48 h. 15% of 420,000 active. AID 686978, 2013. Potency, µM (highest dose often 46.2 µM), inactives show top-dose activity change, negative = growth inhibition, actives largely listed as inhibitors; further: potency means the concentration at half of the fitted maximal effect; on the % scale 0 is the no-effect control and ±100 the full control effect; nearly all actives have a fitted effect of over 55% in size
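Seeded 400 DT40-hTDP1 cells/well (vehicle DMSO, no 20 nM CPT); pinned compounds; ≥48 hr at 37 °C; CellTiter-Glo luminescence as viability measure.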
IL1B secr inh: inflammasome signaling inhibition, IL-1 beta readout; THP-1 LPS/ATP IL-1B secretion, AlphaLISA, 16 h; active compounds read low; activity change, % at 57.5 µM; 4.7% of 360,000 active; AID 743279; in the data active means activity change below about -50%; inconclusive means mostly about -30% to -49%; further: on the % scale 0 is the no-effect control and ±100 the full control effect
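Secreted IL-1B measured by AlphaLISA bead assay after 16 h compound exposure of THP-1 cells; compounds (final up to 57.5 uM) added 1 h before LPS (250 ng/mL) and ATP (1.25 mM) stimulation; lower signal means less secretion.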
MCF10A rereplic: inducers of DNA re-replication in MCF 10A breast cells; MCF 10A DNA re-replication, Hoechst nuclear intensity, 48 h; 2.9% of 350,000 active; Potency, µM (series often up to 46.1 µM), without a hit: at the highest dose activity, positive = re-replication, hits mostly activators; AID 624296; further: potency means the concentration at half of the fitted maximal effect; % of control where 0% means no effect; nearly all actives have a fitted effect of over 50% in size
Starred values were filed as active, the others as inactive; ? = inconclusive; . = no result given; [ ] = remark or other dose. Unless noted, the call rests on the fitted dose curve; in most records, active means well fitted curve in the direction sought with a large enough effect; inconclusive means small, poorly fitted or top-dose-only effect, or another doubt; inactive means no such curve, though single readings can be large; an effect the other way counts as inactive or inconclusive.

SMILES	Chronic BCR inh	SW480 rereplic	TDP1 cell CPT	DT40 TDP1 no CPT	IL1B secr inh	MCF10A rereplic
Cc1cn2c(=O)cc(COC(=O)COc3ccc(F)cc3)nc2s1	.	.	3.0%	-15.3%	.	.
C/C(=N\NC(N)=S)c1ccc(-n2ccnc2)cc1	-8.2%	1.3%	0.6%	-11.5%	0.0	1.3%
CCC(C)c1ccc(NC(=O)NCCN2CCCCC2)cc1 (stereo not drawn)	-5.8%	?	?	-25.3%	-52.0*	-13.7%
CC1CCN(S(=O)(=O)c2ccc3c(c2)N(CC(=O)NCCN2C(C)CCCC2C)C(=O)CS3)CC1 (stereo not drawn)	-8.1%	-0.1%	-21.4%	6.2%	-15.1	0.5%
O=C(NC1CC1)c1ccc(N2CCCCC2)c([N+](=O)[O-])c1	?	?	?	?	.	0.3%
CCN(CC)S(=O)(=O)c1ccc(NC(=O)c2ccc(Sc3nncn3C)c([N+](=O)[O-])c2)cc1	10.8%	0.7%	?	?	-90.9*	1.9%
CC(=O)c1ccc(S(=O)(=O)N2CCN(c3nn(C)c(=O)n(C)c3=O)CC2)cc1	0.0%	-4.5%	-17.0%	0.7%	6.2	-2.2%
O=C(Nc1ccc(N2CCOCC2)cc1)c1ccc(Cl)c(S(=O)(=O)N2CCCCC2)c1	2.2%	-7.4%	?	?	73.3	1.7%
CCOC(=O)C1=CCC(c2cccc(C)c2)N(S(=O)(=O)c2ccc(C)cc2)C1 (stereo not drawn)	.	.	18.4µM*	16.4µM*	20.3	.
CCOc1ccc(Br)cc1/C=N/NC(=O)c1ccncc1	?	4.1%	?	?	39.8	?
Cc1ccc(CNC(=O)c2oc3ccc(S(=O)(=O)N4CCOCC4)cc3c2C)cc1	-2.9%	7.8%	-16.3%	?	-8.8	0.6%
COc1ccccc1N1CCN(C(=O)c2cc(-c3cccc(Cl)c3)on2)CC1	2.3%	?	?	12.6µM*	10.9	13.5%
CCn1c(COc2cccc(C)c2C)nnc1SCC(=O)N1CCN(c2ccc(OC)cc2)CC1	0.6%	-6.1%	20.6µM*	20.6µM*	14.4	2.8%
COc1ccc(-n2nc(C(=O)NCC(=O)NCC3COc4ccccc4O3)c3ccccc3c2=O)cc1 (stereo not drawn)	6.4%	3.9%	?	?	-28.5	6.2%
COC(=O)[C@]1(Cc2ccccc2)N[C@H](c2ccc(-c3cccc(Cl)c3)cc2)[C@@H]2C(=O)N(C)C(=O)[C@@H]21	?	-0.7%	16.4µM*	?	?	-4.5%
Cc1ccc2c(cnn2C(=O)CCC(=O)NC2CCCCC2)c1	-21.7%	-4.6%	1.1%	5.2%	16.7	0.1%
CCc1nc(N2CCN(C(=O)CCl)CC2)c2c3c(sc2n1)CC(C)CC3 (stereo not drawn)	-5.1%	?	3.26µM*	6.51µM*	-96.2*	?
Cc1cc2ncn(S(=O)(=O)c3ccc(S(=O)(=O)N4CCCCCC4)cc3)c2cc1C	.	10.6%	16.4µM*	20.6µM*	25.4	-5.3%
CCNc1ncc2nc(-c3cccs3)c(=O)n(Cc3cccc(OC)c3)c2n1	.	.	-14.8%	-3.4%	.	.
CCOc1ccccc1N(CC(=O)N1CCCCCC1)S(C)(=O)=O	3.2%	-3.2%	0.2%	?	2.7	2.2%
O=C(Nc1nnc([C@H]2C[C@H](O)[C@@H](CO)O2)s1)Nc1ccccc1Oc1ccccc1	.	.	-22.5%	-7.8%	15.2	.
Cc1cc2oc(=O)cc(CN3CCCCC3C)c2cc1C (stereo not drawn)	1.7%	11.9%	?	?	32.2	11.8%
CC[n+]1c(/C=C(\C)OC)sc2ccccc21	?	-2.6%	-5.9%	-15.7%	-20.5	-4.4%
O=S(=O)(NCc1cn2ccsc2n1)c1ccc(Oc2ccccc2)cc1	-1.3%	-8.4%[9.22 µM]	9.2µM*	10.3µM*	-13.0	-4.5%
C[C@H]1CN=C(N(C)C)N1CCCCc1ccccc1	0.0%	?	?	14.6µM*	11.5	9.9%
SMILES	Chronic BCR inh	SW480 rereplic	TDP1 cell CPT	DT40 TDP1 no CPT	IL1B secr inh	MCF10A rereplic
Cc1ccc(C(=O)NCC(c2ccco2)N2CCc3ccccc3C2)cc1C (stereo not drawn)	9.6%	1.5%	18.4µM*	20.6µM*	-0.4	?
Cc1ccc(C(=O)NC(C)c2ccc(F)cc2)cc1 (stereo not drawn)	2.1%	-8.3%	-1.2%	-15.1%	12.4	-1.9%
CN(C(=O)c1cccc(COc2ccc(Cl)cc2Cl)c1)c1ccccc1	?	1.7%	20.6µM*	?	-16.5	?
Cc1ccc(C(=O)N(C)c2ccc(OCC(=O)N3c4ccc(C)cc4C4CN(C)CCC43)cc2)cc1 (stereo not drawn)	-0.5%	9.4%	?	?	-59.5*	13.6%
COc1ccc(CNc2ncnc3cc(Cl)ccc23)cc1OC	4.2%	-5.2%	?	13µM*	0.0	17.6%
Cc1ccc(OCCCN2CCCC2)c(C)c1	10.2%	-5.2%	-12.1%	-20.1%	22.9	3.5%
COc1ccc(OC2(C)CCN(Cc3ccc(-c4ccccc4)o3)C2)cc1 (stereo not drawn)	.	.	20.6µM*	?	10.0	.
COc1ccc(Br)cc1C1Nc2cccc3cccc(c23)N1	?	-3.8%	?	?	25.8	16.7%
O=C(NCC(c1ccco1)N1CCCC1)c1ccc(Cl)c(S(=O)(=O)N2CCc3ccccc32)c1 (stereo not drawn)	-2.8%	?	8.2µM*	7.31µM*	-54.9*	?
COc1ccc2nc(SC(C(=O)c3ccccc3)c3ccccc3)nc(C)c2c1 (stereo not drawn)	-0.3%	4.0%	23.1µM*	?	9.1	14.8%
CCOC(=O)c1cc2c(=O)n3ccccc3nc2n(CCCOC)c1=NC(=O)c1c(-c2ccccc2Cl)noc1C	.	.	-1.3%	4.5%	.	.
O=C(/C=C/c1ccco1)NC(=S)Nc1cc(-c2nc3ccccc3s2)ccc1Cl	?	?	11.6µM*	23.1µM*	16.7	?
O=C1c2cccnc2C(Nc2ccc(Br)cc2Br)N1Cc1cccs1 (stereo not drawn)	5.1%	.	.	.	.	.
CCN(C(=O)CSc1nc(-c2ccccc2)no1)c1ccccc1	.	.	-17.2%	?	.	.
O=C(NCc1nnc(SCC(=O)N2CCC(Cc3ccccc3)CC2)o1)c1ccccc1F	2.4%	-2.7%	?	16.4µM*	1.2	-1.1%
O=C(CNS(=O)(=O)c1ccc(Cl)c(C(F)(F)F)c1)NC1CCCCCC1	0.3%	5.5%	-16.3%	-20.5%	24.0	13.4%
C=CCc1cc(C=Nc2ccc(N3CCOCC3)cc2)cc(OCC)c1O	.	2.3%	-27.8%	16.4µM*	-15.6	7.9%
